Experiment [1] is described as follows: resazurin metabolic signal in HepG2 cells – cell-based, resazurin fluorescence, 24 h, PK04 Diversity Set, profiling panel (AID 1172). Note: test concentration not given here. To be noted: HepG2 viability, higher = more signal.
A short description of experiment [2]: budding yeast growth changes without added modifier – OD600, strain BY4716, 24 h, basal condition, primary screen (AID 1173). To be noted: S. cerevisiae BY4716 growth, OD600, 24 h; higher = more signal, called active from +8 up or from −8 down.
Experiment [3] is described as follows: viability profiling in MM1S myeloma cells – cell-based, resazurin fluorescence, basal, 24 h, PK04 Diversity Set, profiling panel (AID 1174).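 Note: MM1S multiple myeloma cell line; test concentration not given here.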 To be noted: higher = more signal, called active from +8 up or from −8 down.
In experiment [4] the target is Dihydroorotate dehydrogenase (quinone), mitochondrial (Plasmodium falciparum (isolate 3D7)) (UniProt Q08210). Description: inhibition of P. falciparum DHODH – biochemical, C-terminal His tag, absorbance 600 nm, primary screen (AID 1175).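 Note: recombinant parasite enzyme with a five histidine tag at its C terminus; test concentration not given here.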 To be noted: PfDHODH enzyme, DCIP absorbance 600 nm; higher = more signal, called active from +8 up or from −8 down.
Experiment [5] is described as follows: inhibition of PAO1 biofilm formation – strain PAO1, LB-PBS medium, absorbance 600 nm, primary screen (AID 1176). Note: test concentration not given here. To be noted: P. aeruginosa PAO1 growth/biofilm, A600, 12 h; higher = more signal.
Experiment [6] in a line: growth modulation of vineyard yeast isolate – strain RM11-1a, OD600, basal, 24 h, primary screen (AID 1177).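 Note: cultures grown under basal conditions with no added stressor; test concentration not given here.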 To be noted: S. cerevisiae RM11-1a growth, OD600, 24 h; higher = more signal, called active from +8 up or from −8 down.
Experiment [7] is described as follows: growth of efflux-deficient E. coli DRC39 – strain DRC39, OD650, 24 h, E. coli filamentation inducers, primary screen (AID 1178).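 Note: growth measured as culture turbidity by optical density at 650 nm; test concentration not given here.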 To be noted: E. coli DRC39 acrAB, higher = more signal, called active from +8 up or from −8 down.
A short description of experiment [8]: growth of efflux-deficient E. coli DRC39 – strain DRC39, OD650, 48 h, E. coli filamentation inducers, primary screen (AID 1179).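 Note: screen aims at cell division blockers that make cells filament.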 To be noted: E. coli DRC39 delta-acrAB growth, higher = more signal, called active from +8 up or from −8 down.
Experiment [9] in a line: viability profiling in RPMI8226 myeloma cells – cell-based, resazurin fluorescence, basal, 24 h, PK04 Diversity Set, profiling panel (AID 1180).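 Note: RPMI8826 multiple myeloma cell line at 5000 cells per well; test concentration not given here.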 To be noted: higher = more signal. A general note: Resazurin is reduced to fluorescent resorufin, in cell work by metabolically active cells.
Experiment [10] addresses E3 ubiquitin-protein ligase XIAP (Homo sapiens) (UniProt P98170). Kind of experiment: small molecules binding XIAP protein – biophysical, small-molecule microarray, fluorescence 635 nm, primary screen (AID 1181).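 Note: score merges 667 nm emission and signal to noise over triplicate slides.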 To be noted: higher = more signal.

This note sets out measurements from PubChem BioAssay.

Structures are written as SMILES. Active and inactive are the calls of the source. Unless noted, the rule behind the calls is not given here.

Sequence of E3 ubiquitin-protein ligase XIAP (Homo sapiens) (P98170 whole entry, looked up): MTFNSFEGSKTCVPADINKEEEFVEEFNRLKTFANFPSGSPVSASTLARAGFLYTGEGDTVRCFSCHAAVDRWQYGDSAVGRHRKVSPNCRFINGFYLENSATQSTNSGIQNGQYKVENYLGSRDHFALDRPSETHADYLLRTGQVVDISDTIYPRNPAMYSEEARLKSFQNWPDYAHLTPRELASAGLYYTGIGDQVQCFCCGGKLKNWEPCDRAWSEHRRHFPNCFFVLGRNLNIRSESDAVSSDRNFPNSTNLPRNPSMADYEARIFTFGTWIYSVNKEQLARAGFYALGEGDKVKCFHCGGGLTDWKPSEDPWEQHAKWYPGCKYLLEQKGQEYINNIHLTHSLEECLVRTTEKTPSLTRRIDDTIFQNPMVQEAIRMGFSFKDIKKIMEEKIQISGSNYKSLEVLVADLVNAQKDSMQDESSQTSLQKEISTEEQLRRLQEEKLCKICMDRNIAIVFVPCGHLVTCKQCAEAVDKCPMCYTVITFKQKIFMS
Sequence of Dihydroorotate dehydrogenase (quinone), mitochondrial (Plasmodium falciparum (isolate 3D7)) (Q08210 whole entry, looked up): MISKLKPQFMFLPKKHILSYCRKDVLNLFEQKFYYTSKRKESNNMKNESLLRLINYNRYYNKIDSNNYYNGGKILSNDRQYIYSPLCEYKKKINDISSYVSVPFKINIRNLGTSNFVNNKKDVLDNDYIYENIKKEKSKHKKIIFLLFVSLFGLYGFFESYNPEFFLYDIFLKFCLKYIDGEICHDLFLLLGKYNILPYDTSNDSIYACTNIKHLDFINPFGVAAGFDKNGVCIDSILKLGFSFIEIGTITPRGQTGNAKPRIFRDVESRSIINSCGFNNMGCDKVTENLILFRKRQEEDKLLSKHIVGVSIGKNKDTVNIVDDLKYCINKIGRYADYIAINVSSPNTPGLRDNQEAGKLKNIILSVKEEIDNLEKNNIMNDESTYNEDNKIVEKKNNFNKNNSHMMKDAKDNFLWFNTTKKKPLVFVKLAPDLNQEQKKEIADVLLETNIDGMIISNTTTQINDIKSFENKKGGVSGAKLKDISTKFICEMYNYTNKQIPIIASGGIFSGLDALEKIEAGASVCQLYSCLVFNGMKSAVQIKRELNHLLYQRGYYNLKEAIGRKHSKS

Take `CCOC(=O)C1=CC[C@@H](c2ccccc2)N(S(=O)(=O)c2ccc(C)cc2)[C@H]1C#N`: the z-score in experiment [1] was 0.145; in experiment [2], -0.134 (inactive); in experiment [3] it was -1.08 (inactive); in experiment [5], 0.518 (inactive); in experiment [6], 0.0553 (inactive); in [7] it was -1.01 (inactive). Moreover, the z-score in experiment [8] is 0.27 (inactive); in experiment [9] it was -0.99. Also, the composite z-score in [4] was -3.15 (inactive); in experiment [10], 0.129.
On to `COCCOC(=O)N1C(=O)[C@@]2(c3cc(C#CC4(O)CCCCCC4)ccc31)[C@H](c1ccccc1OCCO)N1[C@H](c3ccccc3)[C@H](c3ccccc3)OC(=O)[C@H]1[C@@H]2C(=O)N1CCCCCCC1`, for which the z-score was -0.0209 in experiment [1]; 2.15 (inactive) in [2]; -0.303 (inactive) in experiment [3]; 2.05 (inactive) in experiment [5]; 2.76 (inactive) in experiment [6]; -0.225 (inactive) in experiment [7]. Moreover, the values for the z-score in experiment [8] and in [9] were 0.003 (inactive) and -0.444, respectively. The composite z-score was 0.0767 (inactive) in experiment [4] and 0.0483 in [10].
On to `COc1ccc(C(O)C2C=CC3C(=O)N(C)C(=O)C3N2Nc2ccc([N+](=O)[O-])cc2[N+](=O)[O-])cc1OCc1ccccc1` (stereo not given), for which the z-score is -0.448 in experiment [1]; 0.944 (inactive) in experiment [2]; -1.27 (inactive) in experiment [3]; -0.0067 (inactive) in [5]; 0.371 (inactive) in [6]; -0.98 (inactive) in experiment [7]. Besides, the z-score was -0.383 (inactive) in [8] and -1.39 in [9]. Also, the results for the composite z-score in experiment [4] and in experiment [10] were 0.37 (inactive) and 0.165, respectively.
As to `C=C(COC)/C(=C/C[C@@H](OC(C)=O)c1ccccc1OCCO)c1cc(C(=O)OC)ccc1OC`, the z-score in [1] is -0.0418; in experiment [2] it was 0.487 (inactive); in experiment [3] it was -0.705 (inactive); in experiment [5] it was 0.543 (inactive); in experiment [6] it was 0.759 (inactive); in experiment [7], 0.013 (inactive). The z-score in experiment [8] is -0.199 (inactive); in [9], -0.316. The composite z-score is -0.069 (inactive) in [4] and -0.0279 in [10].
Turning to `O=C(NCC(F)(F)F)[C@@H]1c2ccccc2C(=O)N(CC23CC4CC(CC(C4)C2)C3)[C@H]1c1ccc(CO)cc1`, the z-score is 0.26 in [1]; -2.11 (inactive) in experiment [2]; -1.04 (inactive) in experiment [3]; 1.43 (inactive) in experiment [5]; -2.97 (inactive) in [6]; 1.05 (inactive) in experiment [7]. Moreover, the z-score in [8] is 0.823 (inactive); in [9] it was 0.582. The composite z-score was -2.32 (inactive) in [4] and 0.341 in experiment [10].
In the case of `COCC1=C([C@H](O)CCc2ccccc2)[C@H](CO)n2c(=O)n(-c3ccccc3)c(=O)n2C1`, the z-score is -0.236 in [1]; -3.02 (inactive) in experiment [2]; 0.0444 (inactive) in experiment [3]; 0.188 (inactive) in [5]; -1.94 (inactive) in [6]; 1.19 (inactive) in [7]. The values for the z-score in [8] and in experiment [9] were 1.32 (inactive) and 0.113, respectively. Also, the composite z-score in experiment [4] was -0.855 (inactive); in [10], -0.0848.
Regarding `CC(C)C[C@@H]1NC(=O)C([C@@H](C)OCc2ccccc2)NC(=O)[C@@]23C(=O)N[C@@H](Cc4ccccc4)C2[C@H](C)[C@@]2(C)O[C@H]2C3/C=C/CC/C=C/CNC1=O` (stereo not given in full), the z-score is 0.536 in experiment [1]; -1.78 (inactive) in experiment [2]; -0.0218 (inactive) in [3]; 0.261 (inactive) in experiment [5]; -0.435 (inactive) in experiment [6]; 1.64 (inactive) in [7]. For the same compound, the z-score in [8] is 0.212 (inactive); in experiment [9], -0.417. In addition, the values for the composite z-score in [4] and in experiment [10] were -0.485 (inactive) and -0.144, respectively.
Regarding `CN(C)CCCC[C@@H]1NC(=O)[C@@H]2C[C@H](C(=O)NCCCCCCNC(=O)CS)[C@H](c3cccc(OCCO)c3)N2C1=O`, the z-score in experiment [1] was -0.725; in [2], -0.103 (inactive); in experiment [3], -0.196 (inactive); in [5] it was 0.268 (inactive); in experiment [6], -0.491 (inactive); in [7], 0.303 (inactive). Moreover, the z-score is 0.94 (inactive) in experiment [8] and 0.117 in [9]. Also, the composite z-score in experiment [4] was -0.264 (inactive); in [10], -0.0052.
For `C[C@]1(C(=O)NCC(F)(F)F)c2ccccc2C(=O)N(Cc2ccc(OC(F)(F)F)cc2)[C@H]1c1ccc(CO)cc1`, the z-score in experiment [1] is 0.2; in experiment [2] it was -0.139 (inactive); in experiment [3], -0.296 (inactive); in experiment [5], 1.48 (inactive); in experiment [6], -0.353 (inactive); in experiment [7], -0.414 (inactive). The figures for the z-score in [8] and in experiment [9] were -1 (inactive) and 0.14, respectively. Moreover, the results for the composite z-score in [4] and in experiment [10] were 0.182 (inactive) and 0.212, respectively.
As to `CCCCCCc1nc(-c2ccc(OC)nc2)cc2c1[Si](C(C)C)(C(C)C)OC2`, the z-score was 0.0579 in [1]; 0.721 (inactive) in experiment [2]; 0.426 (inactive) in experiment [3]; -0.0391 (inactive) in experiment [5]; -0.483 (inactive) in experiment [6]; 0.37 (inactive) in experiment [7]. In addition, the z-score in [8] was 0.212 (inactive); in experiment [9], 0.343. The composite z-score in experiment [4] is -3.12 (inactive); in experiment [10], -0.0525.
For the compound `CCCCN1CC=CC23O[C@@H]4/C=C\CCC(C)OC(=O)C4[C@H]2C(=O)N(C(C)CO)[C@@H]3C1=O` (stereo not given in full), the z-score was 0.0172 in experiment [1]; -0.0298 (inactive) in experiment [2]; -0.289 (inactive) in experiment [3]; 0.301 (inactive) in [5]; 0.549 (inactive) in [6]; 0.659 (inactive) in experiment [7]. Further, the results for the z-score in experiment [8] and in experiment [9] were 0.606 (inactive) and -0.175, respectively. Moreover, the composite z-score was -0.216 (inactive) in [4] and 0.0785 in experiment [10].
For `CN(C)CCCNC(=O)[C@@]1(Cc2ccccc2I)c2ccccc2C(=O)N(Cc2ccccc2)[C@H]1c1ccc(CO)cc1`, the z-score was -3.78 in experiment [1]; -3.24 (inactive) in experiment [2]; -0.892 (inactive) in experiment [3]; 0.292 (inactive) in experiment [5]; 0.209 (inactive) in experiment [6]; 0.0574 (inactive) in experiment [7]. Besides, the z-score in experiment [8] is 0.252 (inactive); in experiment [9] it was -1.89. Besides, the composite z-score was -0.19 (inactive) in [4] and 0.24 in experiment [10].
With `CC(C)N1CC=CC23O[C@@H]4C=CCCOC(=O)C4[C@H]2C(=O)N(CCCCCO)[C@@H]3C1=O` (stereo not given in full), the z-score in experiment [1] is 0.613; in experiment [2], 0.848 (inactive); in [3] it was 0.988 (inactive); in experiment [5] it was 0.0126 (inactive); in [6] it was 0.581 (inactive); in [7], 1.01 (inactive). The z-score in [8] is 0.798 (inactive); in [9], 1.42. Also, the composite z-score in experiment [4] is -0.727 (inactive); in experiment [10], 0.0684.
